Source: PubChem
Only a selection was taken, and hits are over-represented in it overall.
AmpC no deterg: inhibitors of E. coli AmpC beta-lactamase without detergent; Potency, µM (highest dose often 57.1 µM), for inactives: at the highest dose activity change, negative = inhibition, actives largely listed as inhibitors; 0.52% of 330,000 active; P00811; AmpC nitrocefin hydrolysis, absorbance 480 nm, 0.0001% Triton;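 also: potency is read from the fitted curve at half-maximal effect; plate controls were no compound for no effect and no enzyme for full effect; nearly all actives have a fitted effect of over 20% in size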
Target sequence (P00811 whole entry, looked up): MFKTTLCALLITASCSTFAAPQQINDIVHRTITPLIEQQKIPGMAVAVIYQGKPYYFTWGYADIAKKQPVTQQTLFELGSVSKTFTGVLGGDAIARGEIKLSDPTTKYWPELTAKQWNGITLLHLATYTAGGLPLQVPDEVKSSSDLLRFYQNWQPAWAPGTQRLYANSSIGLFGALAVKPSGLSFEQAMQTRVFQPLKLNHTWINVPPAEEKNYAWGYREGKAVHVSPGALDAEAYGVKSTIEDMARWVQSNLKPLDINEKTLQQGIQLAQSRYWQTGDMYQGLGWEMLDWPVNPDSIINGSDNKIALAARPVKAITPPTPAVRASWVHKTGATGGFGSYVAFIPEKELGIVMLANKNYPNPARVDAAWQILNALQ
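AmpC (5.3 nM in the dispensed reagent) in 20 mM phosphate pH 7.0 with 0.01% (detergent screen) or 0.0001% Triton X-100 was preincubated with compounds for 15 min at room temperature. Nitrocefin was then added from an 800 uM solution, and hydrolysis was followed at 480 nm.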
CHX counter: counter-screen for Shiga toxin inhibitors: cycloheximide protein synthesis inhibition; cell reporter, cycloheximide protein synthesis inhibition counterscreen; max response, %; 12% of 300,000 active; in the data active = max response mostly above about 13%, no sharp cut-off; inactive = mostly below about 14%; also: read at 38.3 µM for the half of the compounds with a filed dose; 0% is about no effect
AmpC inh detg: AmpC beta-lactamase inhibition with detergent present | P00811 | AmpC hydrolysis of nitrocefin, absorbance 480 nm, 0.01% Triton | Potency, µM (top dose mostly 114 µM), for the others: at the highest dose activity change, negative = inhibition, usual class: inhibitors | 0.041% of 370,000 active;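 also: potency is read from the fitted curve at half-maximal effect; 0% = no-compound wells and -100% = no-enzyme wells; nearly all actives have a fitted effect of over 25% in size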
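20 mM phosphate pH 7.0 + 0.01% (detergent screen) or 0.0001% Triton X-100; 5.3 nM AmpC reagent; cpd preinc 15 min RT; nitrocefin (800 uM stock) to start; A480 q20 s × 4 min; Activity was normalised to no-enzyme and no-compound control wells.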
Shiga inhibitor: blocks Shiga toxin action in Vero cells | inhibition, % at 38.7 µM | Vero cells, Shiga toxin protein synthesis inhibition reporter | 9.2% of 290,000 active | AID 2315; in the data active = inhibition mostly above about 28%, no sharp cut-off; inactive = mostly below about 43%; also: 0% is about no effect
NS1 inh: influenza NS1 inhibition | Potency, µM (titrated, usually from 46.1 µM), inactives show at the highest dose activity, positive = more growth | 0.4% of 270,000 active | AID 2326; calls by dose curve; also: potency is read from the fitted curve at half-maximal effect; actives are rising curves; nearly all actives have a fitted effect of over 50% in size
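Recovery from NS1-induced slow growth read by OD600 in budding yeast switched to galactose assay medium (pH 6.0, -URA) at 1:100 dilution. Compound 23 nl per well; the matching strain lacking NS1 serves as control.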
Active calls of the source: *; ? = inconclusive; · = not tested or not shown; + = active, no number; [ ] = another dose, or the depositor's remark. Unless noted, calls follow the shape of the dose curve; as a rule, active = well fitted curve in the direction sought with a large enough effect; inconclusive = small, poorly fitted or top-dose-only effect, or another doubt; inactive = no such curve, though single readings can be large; an effect the other way counts as inactive or inconclusive.

SMILES | AmpC no deterg | CHX counter | AmpC inh detg | Shiga inhibitor | NS1 inh
CC(NCc1ccc2c(c1)OCO2)C(=O)NC1CCCCC1 (stereo not drawn) | -17% | -1 | 1% | -6 | 2%
C[C@H](NC(N)=O)C(=O)Nc1ccc(OCc2ccccc2)cc1 | -2% | 59* | ? | 66 | ·
O=C(Nc1ccc(C(=O)NCCCN2CCN(c3ccccc3)CC2)cc1)C1=CSCCO1 | 98% | 6 | -8% | 2 | 11%
O=C(c1ccc(N2CCC3(CC2)OCCO3)c([N+](=O)[O-])c1)N1CCOCC1 | -6% | 21* | -2% | 69* | ·
CCOC(=O)c1c(Nc2ccc(F)cc2)nnc(-c2ccccc2)c1-c1ccccc1 | · | · | 11% | · | ·
COc1ccc(NC(=O)CN(C)C(=O)CSc2nc3ccccc3s2)cc1 | 0% | · | 7% | · | ·
Cc1ccc(NC2=C(NC(=O)c3ccccc3)C(=O)c3ccccc3C2=O)cc1Cl | 20µM* | 2 | 1% | 0 | -33%
CC(C)CC(NC(=O)C(COC(C)(C)C)NC(=O)C(Cc1ccc(O)cc1)NC(=O)C(CO)NC(=O)C(Cc1c[nH]c2ccccc12)NC(=O)C(Cc1cnc[nH]1)NC(=O)C1CCC(=O)N1)C(=O)NC(CCCN=C(N)N)C(=O)N1CCCC1C(=O)NNC(N)=O (stereo not drawn) | · | -8 | · | 15 | ·
COc1ccc(S(=O)(=O)N(C(=O)c2ccncc2)c2ccc3oc(C)c(C(C)=O)c3c2)cc1 | · | · | -5% | · | ·
Fc1ccc(-c2ccnn2-c2ccccc2)cc1 | -2% | 14 | -5% | 22 | 9%
O=C(NCCc1ccccc1)c1coc(=O)c(Br)c1 | -33% | 14* | 1% | 26 | -4%
CCCCOc1ncnc2c1[nH]c1ccc(C)cc12 | -12% | 43* | 6% | 106* | -7%
Cc1c([N+](=O)[O-])cc(C(=O)Nc2ccc3ncccc3c2)cc1[N+](=O)[O-] | -23% | -1 | -16% | · | 3%
COc1ccc(/C(C)=N/NC(=O)CNC(=O)/C=C\c2ccccc2OC)c(OC)c1 | -14% | 14* | -6% | 31* | -8%
CCOc1ccc(NC(=O)Nc2ccccc2SC)cc1 | -37% | 33* | 2% | 66* | -6%
O=C(CN1C(=O)COc2ccc(S(=O)(=O)Nc3ccccc3)cc21)Nc1cccc(Cl)c1 | · | · | 18% | · | ·
CS(=O)(=O)c1ccccc1-c1nc(-c2ccc([N+](=O)[O-])cc2)no1 | -16% | 5 | ? | 14 | ·
COc1ccc(S(=O)(=O)n2nc(OC(=O)c3ccc(C)cc3)cc2N)cc1 | -57% | 27* | -12% | 56 | -11%
CC(C)Oc1ccc(C2c3c(oc4ccccc4c3=O)C(=O)N2CCCN2CCOCC2)cc1 (stereo not drawn) | 82% | 17* | 0% | 54* | 4%
Cc1ccc(-c2noc(C3CCCN(C(=O)c4ccc(Cl)cc4)C3)n2)o1 (stereo not drawn) | 67% | 36* | 5% | 37 | -17%
CC(C)(C)NC(=O)CSc1ncccc1-c1nc2ccccc2[nH]1 | -17% | 26* | ? | 26* | 11%
Cc1ccc2c(C)c(C(=O)N3CCN(c4cnccn4)CC3)oc2c1C | 138% | 10 | 8% | 66 | -73%
CCSc1nc2c(c(=O)[nH]1)C(c1cccs1)C(C(=O)OC)=C(C)N2 (stereo not drawn) | -20% | -5 | ? | -12 | 20%
Cc1ccccc1-n1ncc(C(C)NS(=O)(=O)c2sccc2C)c1C (stereo not drawn) | 22% | 9 | 2% | 1 | -2%
N#Cc1ccc(-c2ccccc2)nc1SCC(=O)c1cccc(Cl)c1 | -29% | -1 | -7% | -23 | 14%
SMILES | AmpC no deterg | CHX counter | AmpC inh detg | Shiga inhibitor | NS1 inh
CC(C)CCNC(=O)CN1C(=O)CN=C(c2ccccc2)c2ccccc21 | -14% | -4 | 3% | -3 | -1%
COc1cccc(-c2noc(-c3ccc(Cl)nc3)n2)c1 | -22% | 30* | 4% | 83* | -4%
CCOC(=O)c1c(C)[nH]c(C(=O)COC(=O)CSC)c1C | 0% | -2 | 3% | 2 | -45%
Cc1noc(C)c1COc1cccc(C(=O)OC(C)C#N)c1 (stereo not drawn) | 3% | -1 | -1% | 7 | ·
CCCCC(=O)OCc1c(-c2cccc(OC)c2)ncc2ccccc12 | -7% | · | 3% | · | ·
CO[C@@H]1[C@@H]2OP(=O)(O)OC[C@H]2O[C@H]1n1c(Sc2ccc(Cl)cc2)nc2c(N)ncnc21 | · | 1 | · | -19 | ·
O=C(CSc1nncs1)Nc1ccc(N2CCCCC2)cc1 | -19% | · | -10% | · | ·
COc1cc2cnc(-c3ccccc3F)cc2cc1OC | 92% | · | · | · | ·
Cc1ccc(NC(=O)CNC(=O)N2CC(=O)Nc3ccccc32)cc1F | -7% | -2 | -1% | -4 | 4%
O=c1c(C=NCc2ccccc2)c(NCc2ccccc2)nc2ccccn12 | -9% | 7 | -6% | 80* | -5%
CN(c1ccc(C(=O)Nc2nccs2)cc1)S(=O)(=O)c1ccccc1 | -14% | 38* | -10% | 57* | 3%
COC(=O)[C@H](CC(C)C)NC(=O)Nc1ccccc1F | -10% | -2 | -4% | -11 | -61%
CC1CC=CC2C1C(=O)N(Cc1ccccc1)C2c1ccc(C(F)(F)F)cc1 (stereo not drawn) | · | 8 | · | 5 | ·
CC(C(=O)O)c1ccc(N2Cc3ccccc3C2=O)cc1 (stereo not drawn) | -28% | 45 | -13% | 72* | -5%
CCc1ccc(CN2CCCC(C(=O)Nc3ccc(-c4cscn4)cc3)C2)o1 (stereo not drawn) | 44% | 9 | -2% | -3 | -4%
Cc1ccccc1/C=N/N1CCN(c2ccccc2)CC1 | -11% | 50* | -2% | 103* | 11%
CSCc1ccc(C(=O)NC(C)c2cnn(-c3ccccn3)c2C)o1 (stereo not drawn) | -18% | 24* | -1% | 48* | -8%
COc1ccc(N(CC(=O)Nc2cccc(C(F)(F)F)c2)S(C)(=O)=O)cc1 | -1% | + | -7% | 20 | -1%
Cc1ccnc2nc(C(=O)Nc3ccc(N4CCOCC4)cc3)nn12 | -1% | 28* | -14% | 74* | 4%
COc1ccc(/C(N)=N/OC(=O)c2cccc([N+](=O)[O-])c2)cc1OC | -20% | 1 | -4% | -19 | 3%
CCN1CCN(c2ccc(-n3c(C)nc4c(cnn4-c4ccccc4Cl)c3=O)cc2)CC1 | · | · | · | · | -5%
NC1=C(Br)C(=O)c2ccccc2C1=O | -20% | 31* | 4% | 81* | -49%
c1ccc(CN2CCN(c3cnc4ccccc4n3)CC2)cc1 | 27% | 52* | -1% | 131* | 2%
CCC(Oc1ccccc1OC)C(=O)Nc1ccc2c(c1)OCCO2 (stereo not drawn) | -13% | 16* | 2% | 27 | -6%
O=C(Cn1nnc(-c2ccccc2NC(=O)c2ccccc2)n1)Nc1ccc2c(c1)OCCO2 | -31% | -1 | -1% | 6 | -5%
SMILES | AmpC no deterg | CHX counter | AmpC inh detg | Shiga inhibitor | NS1 inh
CCOC(=O)c1ccc(N2C(=O)c3[nH]nc(-c4ccc(C)cc4)c3C2c2ccc(O)c(OCC)c2)cc1 (stereo not drawn) | · | · | -3% | · | ·
O=C(Nc1nc2c(F)cccc2s1)c1ccc([N+](=O)[O-])o1 | -8% | 11* | -17% | 9 | 2%
S=c1[nH]cc(-c2ccccc2)[nH]1 | -18% | 39* | -2% | 34* | 13%
O=C(NCCSCc1ccco1)c1ccc(CN2CCOCC2)cc1 | 2% | 9.4* | -3% | 66 | 2%
Fc1ccc(CSc2nc3ncccc3[nH]2)cc1 | 28% | 30* | -17% | 71* | -47%
O=c1c2ncn([C@@H]3O[C@@H]4COP(=O)(O)O[C@H]4[C@H]3O)c2nc2[nH]c(-c3ccccc3)cn12 | · | -4 | · | -7 | ·
